# Results as given in PubChem BioAssay (NCI).
# The panel holds about 83,000 compounds, 20% with a hit somewhere; the sample as a whole holds those more often.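 48-hour exposure, single concentration, 96-well plates; percent growth endpoint where 0 means no net growth. Active: below 10.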 Unmarked numbers belong to inactive results. Activity calls are given as the source filed them.
# What was measured:
# Assay in all cases: NCI-60 one-dose screen, 48 h (100 = growth as untreated, 0 = no growth, -100 = all killed)
# Conditions in all cases: 10 µM unless noted
# [1] = test system: HCT-15 colon
# [2] = test system: HT29 colon
# [3] = test system: SNB-75 CNS
# [4] = test system: SNB-19 CNS
# [5] = test system: U251 CNS
# [6] = test system: PC-3 prostate
# [7] = test system: SK-MEL-5 melanoma
# [8] = test system: UACC-62 melanoma
# [9] = test system: LOX IMVI melanoma
# [10] = test system: SK-MEL-28 melanoma
SMILES,growth [1],growth [2],growth [3],growth [4],growth [5],growth [6],growth [7],growth [8],growth [9],growth [10]
CCOC(=O)C1C(=O)C(=O)N(C(C)C)C1C(=O)OCC (stereo not given),94.1%,98.2%,85.9%,97.3%,107%,97.8%,103%,96.4%,102%,
CCCCN(CCCC)c1ccc(C(=O)O)cc1,97.3%,108%,83.2%,84.8%,100%,102%,100%,103%,99.4%,
COc1ccccc1Nc1nnc(COc2ccc(CNC(=O)CCCC/C=C/C(C)C)cc2OC)o1,88.3%,103%,94.5%,94.6%,102%,84.4%,98%,81.9%,95.6%,
N/C(=N\O)c1ccncc1,100%,101%,86.7%,104%,106%,102%,113%,98.1%,96.2%,
COC1=CC(c2ccc[nH]2)=N/C1=C\c1[nH]c(C)c(C(=O)CCCCC(=O)NC(C)(C)C)c1C,-31.8% (active),3.41% (active),41.5%,70.1%,22%,-31.3% (active),50.8%,69.1%,-34.4% (active),
COCn1c(C(=O)OC)cc2oc(/C=C3/SC(=S)N(N)C3=O)cc21,105%,97.2%,64.6%,97.2%,75.8%,57.2%,91.7%,94%,87.3%,
BrCCCOc1ccc(Oc2ccc(OCCCBr)cc2)cc1,93.3%,107%,86.6%,92.5%,88.1%,101%,97%,94.5%,50.5%,
O=C(/C=C1\C(=O)N(Cc2ccc([N+](=O)[O-])cc2)c2ccccc21)c1ccc(OCCN2CCCCC2)cc1,-80.6% (active),-89.3% (active),22.3%,57.9%,-46.5% (active),-52.3% (active),33.9%,-74% (active),-82.7% (active),
COC(=O)c1ccc2[nH]c(O)c(C(=Nc3ccc(N(C)C(=O)CN4CCN(C)CC4)cc3)c3ccc4c(c3)OCO4)c2c1,8.49% (active),4.28% (active),-1.84% (active),14%,13.4%,19.3%,10.1%,31.8%,6.8% (active),
O=C(OCC1CC2(Cl)C(Cl)=C(Cl)C1(Cl)C2(Cl)Cl)C1C(C(=O)OCC2CC3(Cl)C(Cl)=C(Cl)C2(Cl)C3(Cl)Cl)C2(Cl)C(Cl)=C(Cl)C1(Cl)C2(Cl)Cl (stereo not given),99.9%,99.6%,97.8%,106%,99.2%,105%,104%,107%,122%,
CCCCN(CCCC)CC(O)CN(CC)CC (stereo not given),104%,88%,87.3%,105%,102%,97.7%,96.2%,105%,96.1%,
CCCNC(=O)Oc1ccc(/C(=C(/CC)Cc2ccccc2)c2ccc(OCCN(CC)CC)cc2)cc1,7.99% (active),-14.8% (active),63.6%,87.7%,45.1%,60.8%,39.8%,91.7%,63.9%,
S=C(N/N=C/c1cc(Cl)cc(Cl)c1)NC12CC3CC(CC(C3)C1)C2,84.9%,49.9%,45.6%,93.6%,40.6%,75.5%,97%,89.5%,45.1%,
O=C(Nc1ccc(-n2cc(-c3ccncc3)c(-c3ccc(Cl)c(O)c3)n2)cc1)c1ccc(Cl)c(C(F)(F)F)c1,-28% (active),-86.3% (active),-48.6% (active),32.5%,-49.1% (active),-19.9% (active),-97.5% (active),-3.14% (active),-5.19% (active),
C[C@]12C=CC(=O)C=C1[C@@H](F)C[C@@H]1[C@@H]2[C@@H](O)C[C@@]2(C)[C@H]1CC[C@]2(O)C(=O)CO,108%,103%,145%,96.2%,108%,97.1%,120%,110%,103%,124%
Cc1nc2c(nnn2-c2ccccc2)c2nc(-c3ccc(Cl)cc3)oc(=O)c12,108%,115%,91.4%,107%,106%,105%,103%,98.4%,96.9%,
O=C(CN1CCN(c2cccc(Cl)c2)CC1)N1CCN(c2nnc(-c3ccc(Cl)cc3)c(-c3ccc(Cl)cc3)n2)CC1,52.9%,59.3%,97.6%,77.6%,71.7%,25.4%,61.6%,71.4%,71.5%,
c1ccc(Nc2ncc3c(n2)-c2cccn2CC3)cc1,32.9%,114%,83.3%,103%,93.7%,81.3%,67%,80.1%,92.4%,
CC(=O)N(N=O)c1ccc([N+](=O)[O-])cc1Cl,54.6%,89.7%,81.2%,58.6%,57.8%,47.4%,18.6%,27.9%,72.7%,
C[C@]12CC[C@H]3[C@@H](CC[C@H]4C[C@@H](O)CC[C@@]43C)[C@@H]1CC(=O)C2,100%,96.9%,98.2%,100%,97.6%,99.7%,111%,87.6%,102%,113%
CC1=C(C)C(=O)C(C(C)C2=C(C)C(=O)C(C)=C(C)C2=O)=C(C)C1=O,99.7%,68.7%,96.6%,99%,81%,52.4%,75%,85%,81%,117%
COC(=O)/C(Br)=C/c1c[nH]c2ccc(Br)cc12,76.8%,95.3%,90.1%,88.7%,68.5%,70.8%,85.1%,68%,62%,
CC1(C)C(O)NC(Cl)=C(C#N)C1(C#N)C#N (stereo not given),153%,101%,98.4%,105%,110%,114%,114%,131%,109%,
O=P(OCCCl)(OCCCl)C(O)c1ccccc1Cl (stereo not given),99.5%,101%,96.7%,107%,113%,103%,112%,106%,104%,
CC(Br)c1nc2ccccc2cc1C(N)=O (stereo not given),98.9%,105%,88.3%,105%,97.9%,103%,104%,93.7%,85.6%,
COC(=O)CC(=O)C(=O)OC,103%,106%,92.2%,107%,102%,99.8%,101%,108%,55.1%,
CC(O)C(N)=O (stereo not given),97.1%,111%,84.3%,106%,103%,92.6%,101%,107%,109%,100%
Cc1nnc(/N=C2\NC(=O)/C(=C/C=C/c3ccccc3)S2)s1,37%,92.8%,66.5%,53.7%,49.5%,39.2%,44.2%,46.1%,44.3%,
COc1cccc2c1nc1cccc(OC)c1[n+]2[O-],47.4%,53.9%,58.3%,46.9%,46.6%,73.2%,62%,39.6%,31.9%,
